# Records with an inconclusive call do not appear. Active and inactive are the calls of the source. The calls were made as follows, unless noted: active = hit-call score of the fitted dose curve at least 0.9, where 1 is the maximum; inactive = score below 0.9.
# Tests used:
# IYD (gene 389434) = test: CCTE_GLTED_hIYD: CCTE's human Iodotyrosine Deiodinase (xIYD) Inhibition Assay, Great Lakes Toxicology and Ecology Division (GLTED) Lab (AID 2284317; active = hit-call score of the fitted dose curve at least 0.9, where 1 is the maximum;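 also: cell-free human IYD enzyme made in baculovirus insect cells; iodide freed from monoiodotyrosine measured by cerium arsenite color change at 420 nm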)
# In short: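 Human IYD expressed in a baculovirus-insect cell system was incubated 3 h with monoiodotyrosine and test chemical. Released iodide, separated on Dowex columns, was quantified by the Sandell-Kolthoff reaction at 420 nm; plates were normalized to MNT and DMSO/NaOH controls.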
# [1] = CCTE_Deisenroth_5AR_NBTE_donor: CCTE's 5alpha-reductase NanoBRET Target Engagement Assay […], Deisenroth Lab (AID 2284319); conditions: actives raise or lower the signal
# In short: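 In this secondary endpoint, donor luminescence from SRD5A2-NanoLuc in transfected HEK293T flags artifacts. Test chemical (10 nM - 29.9 uM) is present five hours, tracer the last two; mock-tracer wells run plate-matched; data fitted bidirectionally against DMSO.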
# [2] = CCTE_Deisenroth_5AR_NBTE_acceptor: CCTE's 5alpha-reductase NanoBRET Target Engagement Assay - Autofluorescence Screen, Deisenroth Lab (AID 2284321); conditions: actives raise or lower the signal;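 also: compound fluorescence in the acceptor channel under 460 nm excitation flags autofluorescence artifacts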
# In short: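 Chemicals diluted to a nominal 100 uM in DMSO were scanned at 460 nm excitation. Samples were read in three independent runs (n=3). Gain or loss of acceptor signal was fitted relative to DMSO.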
# SRD5A2 (gene 6716) = test: CCTE_Deisenroth_5AR_NBTE_ratio: CCTE's 5alpha-reductase NanoBRET Target Engagement Assay - Ratio, Deisenroth Lab (AID 2284322); conditions: actives raise or lower the signal
# In short: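 Reverse-transfect HEK293T with pNLF1-C-SRD5A2, express 20 h. Pre-incubate cells with chemical 3 h (8-point series, 10 nM - 29.9 uM, duplicate). Add testosterone tracer, 2 h more. Add substrate/inhibitor, read donor and acceptor emission.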
# [3] = IUF_NPC2-5_cytotoxicity_72hr: Cytotoxicity Assessment at 72 hours in the Leibniz Research Institute for Environmental Medicine (IUF) Neural Progenitor Cell Migration and Differentiation Assay for Cytotoxicity (NPC2-5) (AID 2284306; active = hit-call score of the fitted dose curve at least 0.9, where 1 is the maximum;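 also: LDH release into supernatant measured by resorufin fluorescence marking membrane damage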)
# In short: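 Human fetal (GW 16-19) neural progenitor spheres, 0.3 mm, plated on poly-D-lysine/laminin in N2 differentiation medium and exposed from day 0 to 7 concentrations plus solvent control (DMSO ≤0.1%). LDH-dependent resazurin-to-resorufin fluorescence in supernatant at 72 h.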
# [4] = IUF_NPC2-5_cytotoxicity_120hr: Cytotoxicity Assessment at 120 hours in the Leibniz Research Institute for Environmental Medicine (IUF) Neural Progenitor Cell Migration and Differentiation Assay (NPC2-5) (AID 2284307; active = hit-call score of the fitted dose curve at least 0.9, where 1 is the maximum)
# In short: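 Fluorescence (RFU) from LDH-driven resazurin reduction in medium supernatants measured loss of membrane integrity after 120 h of compound exposure of differentiating primary human neural progenitor spheres on an extracellular matrix.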
# [5] = IUF_NPC2-5_cell_number_120hr: Cell Number Assessment at 120 hours in the Leibniz Research Institute for Environmental Medicine (IUF) Neural Progenitor Cell Migration and Differentiation Assay (NPC2-5) (AID 2284308);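 also: count of Hoechst-stained nuclei in migration zone around plated human neural progenitor spheres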
# In short: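 Cell number is taken as all Hoechst-positive nuclei detected in the area into which cells migrate out of the sphere, scored at 120 h and referenced to DMSO solvent control, which was kept at no more than 0.1%.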
# [6] = IUF_NPC2-5_viability_120hr: Viability Assessment at 120 hours in the Leibniz Research Institute for Environmental Medicine (IUF) Neural Progenitor Cell Migration and Differentiation Assay (NPC2-5) (AID 2284312)
# Description: IUF_NPC2-5 is a cell-based, multiplexed assay that uses hNPC, a human primary neural progenitor cells, with measurements taken at 72 or 120 hours after chemical dosing in a 96-well plate. Human neural progenitor cells (hNPC) are generated from human fetal brain cortex at gestational week (GW) 16-19. In the neural progenitor cell migration and differentiation assay (NPC2-5), hNPCs grown as spheres are plated on an extracellular matrix and migrate and differentiate out of the sphere core. The processes radial glia migration, neuronal and oligodendrocyte migration as well as neuronal differentiation, neuronal morphology and oligodendrocyte differentiation are studied using automated phase contrast imaging and automated fluorescence imaging in combination with high content image analysis. In parallel, the cell viability is assessed using an alamar blue viability assay and the cytotoxicity using a lactate dehydrogenase dependent membrane integrity assay.IUF_NPC2-5_viability_120hr is one of 12 assay components measured from the IUF_NPC2-5 assay. It is designed to measure cell viability assessed as mitochondria-dependent reduction of resazurin to resorufin using the alamar blue viability assay. The viability is measured as a fluorescence signal (relative fluorescence unit) in a multiplate reader. Data from the IUF_NPC2-5_viability_120hr component was analyzed at the endpoint IUF-NPC2-5_viability_120hr in the positive analysis fitting direction relative to DMSO as the negative control and baseline of activity. Using a type of viability reporter, gain or loss-of-signal activity can be used to understand viability effects.
# Culture protocol: After the cell expansion period the cells are cultured for up to four weeks in which they are passaged every week as described in 3.6. Between one to three days after passaging spheres at a size of 0.3 mm are picked for the test method. For the assessment of neural progenitor cell migration and differentiation, the spheres are plated on poly-D-lysine/laminin coated 96-well flat bottom plates in differentiation medium (N2) to initiate migration and differentiation. […] Therefore, half of the test condition solution (e.g. solvent control or compound dilution) is replaced by freshly prepared test condition solution.Test Method: Migration distance and cytotoxicity is determined after 72 hours based on brightfield images of each well. […] On the ICC images, migration after 120 hours, neuronal and oligodendrocyte number, neuronal morphology and neuron/oligodendrocyte specific migration is assessed. immunocytochemical staining (ICC) generates an image for each sphere. The plates are scanned using an automated high content imaging device and all nuclei and their positions are determined automatically based on their intensity and size. […]
# [7] = CCTE_Mundy_HCI_iCellGluta_NOG_NeuriteLength: CCTE's Neurite Outgrowth Assay in iCellGluta cells for Neurite Length, Mundy Lab (AID 2284318; active = hit-call score of the fitted dose curve at least 0.9, where 1 is the maximum)
# In short: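 Automated high-content imaging of betaIII-tubulin (Alexa Fluor-488) and Hoechst-stained cells gave neurite length, normalized to the DMSO baseline.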
smiles,measurement,setting,value
Oc1ccc2cc(SSc3ccc4cc(O)ccc4c3)ccc2c1,AC50,IYD (gene 389434),56.9 µM (active)
C[C@H]1O[C@@H](O[C@H]2[C@@H](O)C[C@H](O[C@H]3[C@@H](O)C[C@H](O[C@H]4CC[C@@]5(C)[C@H](CC[C@@H]6[C@@H]5C[C@@H](O)[C@]5(C)[C@@H](C7=CC(=O)OC7)CC[C@]65O)C4)O[C@@H]3C)O[C@@H]2C)C[C@H](O)[C@@H]1O,outcome,[1],inactive
same,outcome,[2],inactive
same,AC50,SRD5A2 (gene 6716),0.354 µM (active)
CC(CN=Cc1ccccc1O)N=Cc1ccccc1O (centres undefined),outcome,[1],inactive
same,outcome,[2],inactive
same,outcome,SRD5A2 (gene 6716),inactive
Cc1cc(S(=O)(=O)O)ccc1N=Nc1c(O)ccc2ccccc12,AC50,[1],18.3 µM (active)
same,outcome,[2],inactive
same,AC50,SRD5A2 (gene 6716),25 µM (active)
Cc1ccc(S(=O)(=O)Oc2ccc(N=Nc3ccc(-c4ccc(N=Nc5c(O)ccc6cc(S(=O)(=O)O)cc(S(=O)(=O)O)c56)c(C)c4)cc3C)cc2)cc1,AC50,IYD (gene 389434),44.4 µM (active)
same,outcome,[1],inactive
same,outcome,[2],inactive
same,AC50,SRD5A2 (gene 6716),11.9 µM (active)
Nc1ccccc1[N+](=O)[O-],outcome,[1],inactive
same,outcome,[2],inactive
same,AC50,SRD5A2 (gene 6716),50 µM (active)
CCCCC(CC)COC(=O)c1ccc(O)cc1 (centres undefined),AC50,IYD (gene 389434),44.3 µM (active)
CCc1cc(Cc2cc(CC)cc(C(C)(C)C)c2O)c(O)c(C(C)(C)C)c1,AC50,IYD (gene 389434),102 µM (active)
CN(C)CCOC(C)(c1ccccc1)c1ccccn1 (centres undefined),outcome,[3],inactive
same,outcome,[4],inactive
same,outcome,[5],inactive
same,outcome,[6],inactive
same,outcome,[7],inactive
CC(C)CCCCCCCCCCCCCCC(=O)O,AC50,IYD (gene 389434),40.8 µM (active)
O=C(Nc1ccc2c(O)c(N=Nc3ccc(N=Nc4ccc(S(=O)(=O)O)cc4)cc3)c(S(=O)(=O)O)cc2c1)c1ccccc1,AC50,IYD (gene 389434),91.3 µM (active)
same,AC50,[1],9.98 µM (active)
same,outcome,[2],inactive
same,AC50,SRD5A2 (gene 6716),11.6 µM (active)

# Reference: PubChem BioAssay (EPA / NIEHS)
